From PubChem
Only some compounds are listed: those with a hit (about 2.3% of all), similar ones and a draw of the others.
CHRM1 PAM: human M1 muscarinic receptor positive allosteric modulators, primary screen, CHO-K1 cells, Fluo-8 calcium fluorescence, 1536-well; Muscarinic acetylcholine receptor M1 (Homo sapiens), P11229; CHO-K1 hM1, ACh EC20; 0% = ACh EC20, 100% = maximal ACh; 0.088% of 360,000 active; activation, % at 3 µM; in the data active = activation above about 19%, passing the limit was not always enough
Target sequence (P11229 whole entry, looked up): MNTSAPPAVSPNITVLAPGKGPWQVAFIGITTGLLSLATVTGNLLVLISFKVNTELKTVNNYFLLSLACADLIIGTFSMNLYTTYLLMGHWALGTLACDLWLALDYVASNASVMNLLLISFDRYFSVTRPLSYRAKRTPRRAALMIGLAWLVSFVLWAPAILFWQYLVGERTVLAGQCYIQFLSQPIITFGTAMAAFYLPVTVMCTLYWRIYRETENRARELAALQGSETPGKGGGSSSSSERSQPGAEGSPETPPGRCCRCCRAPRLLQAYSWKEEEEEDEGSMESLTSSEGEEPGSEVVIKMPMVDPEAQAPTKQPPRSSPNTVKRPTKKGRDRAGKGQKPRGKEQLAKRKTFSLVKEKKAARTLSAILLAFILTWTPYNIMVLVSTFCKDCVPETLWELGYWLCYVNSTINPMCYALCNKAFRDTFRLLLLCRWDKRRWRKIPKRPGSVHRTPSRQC
CHO-K1 Ca antag: M1 antagonist counterscreen hit in parental CHO-K1 cells. 0.6% of 360,000 active. inhibition, % at 3 µM. ATP-induced calcium, Fluo-8 fluorescence;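 active = inhibition above a per-plate cutoff, the plate's mean sample inhibition plus 3 SD, cut at about 24% in these data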;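 note: 0% = DMSO plus EC80 ATP and 100% = DMSO alone without ATP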
M1 ag parental: counter-screen for M1 agonists: effect in parental CHO-K1 cells; Fluo-8 calcium fluorescence; scaled to maximal ATP response, vehicle zero; activation, % at 3 µM; 0.48% of 360,000 active; AID 602248, 2012; in the data active = activation above about 15%;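 note: untransfected CHO-K1 host cells lacking M1 receptor as counterscreen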
M1 antag: human M1 muscarinic receptor antagonists, primary screen, CHO-K1 cells, Fluo-8 calcium fluorescence, 1536-well; Muscarinic acetylcholine receptor M1 (Homo sapiens), P11229; CHO-K1 hM1, ACh EC80 antagonist; inhibition, % at 3 µM; 1.3% of 360,000 active; AID 588852, 2011;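 active = percent inhibition above its own plate's cutoff, namely the mean of that plate's compound wells plus 3 SD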;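 note: peak over basal fluorescence ratio during 140 s after agonist addition; 0% = ACh EC80 plus DMSO and 100% = DMSO alone without agonist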
CHRM1 agonist: human M1 muscarinic receptor agonists, primary screen, Fluo-8 calcium fluorescence, CHO-K1 cells, HTS. CHO-K1 hM1, agonist mode; 0% DMSO, 100% acetylcholine EC100. activation, % at 3 µM. 0.33% of 360,000 active;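 active = activation above the run's mean compound activation plus 3 SD, cut at about 16% in these data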;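 note: peak over basal fluorescence ratio within a 140 s kinetic read after compound addition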
M1 PAM parental: nonselective calcium activators in parental CHO-K1 cells, primary screen, counter-screen for M1 PAM project, cell-based, Fluo-8 calcium fluorescence, full deck, 1536-well | ATP EC20; 0% at ATP EC20, 100% at ATP max | activation, % at 3 µM | 0.02% of 360,000 active | AID 602247, 2012;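 active = activation above the run cutoff, the mean activation of all test compounds plus 3 SD, cut at about 40% in these data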;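 note: peak over basal fluorescence ratio in a 140 s read after ATP addition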
Active calls of the source: *.

SMILES	CHRM1 PAM	CHO-K1 Ca antag	M1 ag parental	M1 antag	CHRM1 agonist	M1 PAM parental
Cc1cc(Oc2ccccc2)nc(-c2ccccc2)n1	9	-36	-1	-10	-4	6
O=C(CC(c1ccc(F)cc1)c1ccco1)N1CCOCC1 (configuration not stated)	28*	-11	1	13	-3	-2
OCC1(CCc2ccccc2)CCN(Cc2cccn2-c2cccnc2)CC1	5	4	0	-4	-14	-9
C=CCNc1nc2c(c(=O)n(C)c(=O)n2C)n1CC	7	31*	1	0	-1	-9
Nn1cnc2c(c1=O)C1(CCCCC1)Cc1ccccc1-2	14	-7	0	-7	-8	24
COc1ccc(CCNC(=O)CN2C(=O)COc3ccc(S(=O)(=O)N4CCOCC4)cc32)cc1OC	5	-11	0	-5	-4	-3
CCc1nc2ccc(C(=O)NCC3CCCCC3)cn2c1N(C)Cc1nccs1	0	9	2	-7	-5	-19
CNC[C@@H]1Oc2cc(Br)ccc2S(=O)(=O)N([C@@H](C)CO)C[C@@H]1C	-3	-15	0	0	-11	9
COc1cc(C(=O)Nc2ccc3c(c2)N(C(=O)CCN(C)C)c2ccccc2CC3)cc(OC)c1OC	-33	-3	0	27*	-14	16
NC(=O)c1ccc(NC(=O)COC(=O)c2ccc3c(c2)OCCO3)cc1	0	-5	20*	0	-1	14
COC(=O)c1ccc(NC(=O)C[n+]2ccccc2)cc1	-13	-5	1	13	-10	9
CC1CCCCN1c1nnc(NC(=O)c2cc(-c3ccc(Br)cc3)on2)s1 (configuration not stated)	7	-19	1	-16	-5	6
CC(C)(C)c1ccc(NC(=O)c2ccsc2)cc1	19	-4	0	-18	-2	0
O=C(OCc1ccccc1)N1Cc2ccnnc2CC1c1ccccc1Br (configuration not stated)	-1	32*	0	9	-5	0
Cc1ccc(NS(=O)(=O)c2ccc(C(=O)NCc3ccccn3)cc2)cc1	-2	-4	19*	8	28*	0
CCN(CC)c1ccc2c(Cl)c(Br)c(=O)oc2c1	-17	73*	53*	78*	49*	-7
CC(=O)N1CCN(S(=O)(=O)c2cccc(C(=O)OCC(=O)NCc3ccccc3Cl)c2)CC1	2	-12	1	-9	-2	13
CCOC(=O)c1c(N)sn(-c2ccccc2C)c1=S	-9	2	0	34*	-4	-2
O=C(CSc1ncnc2sc3c(c12)CCC3)Nc1ccccc1C(=O)O	2	-7	0	5	-1	6
CC(C)CN(CCNC(=O)CN1C(=O)CSc2ccc(S(=O)(=O)N3CCOCC3)cc21)CC(C)C	-10	0	-1	40*	-6	-3
CSCCC(NC(=O)c1ccc(Cl)cc1Cl)C(=O)NCC(c1cccs1)N(C)C (configuration not stated)	10	-16	1	-8	-8	11
O=[N+]([O-])c1ccc(N(CC2CO2)S(=O)(=O)c2ccccc2)cc1 (configuration not stated)	21	-2	1	-9	-10	-14
CN1CCN(C(=O)c2ccc(-c3cnc4cccnn34)cc2)CC1	-3	1	0	-1	-1	1
Cc1cc(C)cc(N(CCC#N)C(=O)COC(=O)C2CCN(c3ccc(C(F)(F)F)cn3)CC2)c1	-16	6	-1	30*	-7	-7
COC(=O)c1cc2occc2n1Cc1nc(-c2ccccc2F)oc1C	-24	-9	0	53*	-6	9
SMILES	CHRM1 PAM	CHO-K1 Ca antag	M1 ag parental	M1 antag	CHRM1 agonist	M1 PAM parental
Cc1cc(NCCCCCCCNc2cc(C)nc3cc([N+](=O)[O-])ccc23)c2ccc([N+](=O)[O-])cc2n1	-28	-7	0	34*	-8	0
C/C(=N\OCC(=O)NC12CC3CC(CC(C3)C1)C2)c1cc2ccccc2o1	5	9	0	-3	-9	-6
OC1(c2cccc(C(F)(F)F)c2)CCN(c2ncnc3c2[nH]c2ccccc23)CC1	-1	25*	0	15	-1	-2
COCCOC1CCN(C(=O)c2cc(COc3ccc(-n4cncn4)cc3)on2)CC1	3	-1	1	-4	-1	-3
COC(=O)C1(CCSC)NC(c2ccc(O)c(OC)c2)C2C(=O)N(c3ccc(C)cc3)C(=O)C21 (configuration not stated)	4	-10	3	-5	25*	20
COc1ccc(C2CC(c3cccs3)=NN2C(=O)CSc2nc(=O)n3cc(C)ccc3n2)cc1 (configuration not stated)	-8	-7	2	0	1	26
O=C(OCc1cn([C@H]2C[C@H](c3ccc(Cl)cc3)N(C(=O)C3CCCCC3)C[C@@H]2O)nn1)c1ccccc1	8	-6	1	-4	-2	-7
COc1cccc(OC)c1C(=O)Nc1ccc2c(c1)Cc1ccccc1-2	1	-8	0	1	-3	10
CCOC(=O)C1CCN(C(=O)CCNS(=O)(=O)c2ccc3c(c2)CCN3C(=O)CC)CC1	1	58*	0	1	-2	-17
Cc1cc(NC(=O)C2CC(=O)N(c3cccc(Cl)c3)C2)no1 (configuration not stated)	2	3	16*	-5	-5	9
Cc1ccc(S(=O)(=O)N/N=C\C=C\c2ccccc2)cc1	9	3	0	-9	0	-6
CC(C(=O)NCc1ccco1)c1ccc([N+](=O)[O-])cc1 (configuration not stated)	11	25*	0	-3	-5	-13
Cc1c(N=C(N)/N=C(\N)Nc2ccccc2)c(=O)n(-c2ccccc2)n1C	-27	-2	0	67*	-12	-7
Cc1nc2ccc(NS(=O)(=O)c3ccc(F)cc3F)cc2s1	-7	-5	10	8	1	3
O=C(CCC1CCCN(C(=O)c2cccc(F)c2)C1)N1CCN(c2ccccn2)CC1 (configuration not stated)	1	-7	2	7	-5	-16
CC(=O)Nc1ccc(S(=O)(=O)Oc2ccc(/C=N/NC(=O)c3ccc(Cl)cc3)cc2)cc1	-1	0	2	13	-2	15
CCOC(=O)C1CCCN(c2cc(=O)n(-c3ccccc3Cl)c(=O)[nH]2)C1 (configuration not stated)	-4	12	0	-5	29*	5
COc1ccc(CN2C(=O)C(CC(C)C)Nc3ncnc(N4CCN(c5ccccn5)CC4)c32)cc1 (configuration not stated)	-6	-12	0	-8	-9	13
COc1ccc(C(CCNCc2ccc(OC)c(OC)c2)c2ccc(F)cc2)cc1 (configuration not stated)	-2	8	18*	9	0	-1
O=C(c1cc(COc2cccc(C(F)(F)F)c2)on1)N1CCC(c2ccccc2)CC1	-5	-13	1	3	-2	-3
